Results published in PubChem BioAssay AID778 (Sanford-Burnham Center for Chemical Genomics, 2007).
Hit rate of the full screen: of about 96,000 compounds, about 20,000 (21%) were called active. Only a sample is shown. A number with no mark means an inactive call.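 How the source made its calls: active means CYP2C19 inhibition above a set limit at 5 µM in the primary screen (cut at about 50% in these data); inactive means the rest.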

What follows are compounds tested against Cytochrome P450 2C19 (Homo sapiens) (UniProt P33261) (assay: blockers of cytochrome P450 2C19 activity – biochemical, luminescence, ADME assay, primary screen (AID 778;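 further: plate controls were negative control wells for no effect and 2.5 mM tranylcypromine positive control for full effect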)). Details: CYP2C19 Supersomes, luciferin-H EGE luminescence, 30 min; at 5 µM; hits give high values.
Sequence of Cytochrome P450 2C19 (Homo sapiens) (P33261 whole entry, looked up): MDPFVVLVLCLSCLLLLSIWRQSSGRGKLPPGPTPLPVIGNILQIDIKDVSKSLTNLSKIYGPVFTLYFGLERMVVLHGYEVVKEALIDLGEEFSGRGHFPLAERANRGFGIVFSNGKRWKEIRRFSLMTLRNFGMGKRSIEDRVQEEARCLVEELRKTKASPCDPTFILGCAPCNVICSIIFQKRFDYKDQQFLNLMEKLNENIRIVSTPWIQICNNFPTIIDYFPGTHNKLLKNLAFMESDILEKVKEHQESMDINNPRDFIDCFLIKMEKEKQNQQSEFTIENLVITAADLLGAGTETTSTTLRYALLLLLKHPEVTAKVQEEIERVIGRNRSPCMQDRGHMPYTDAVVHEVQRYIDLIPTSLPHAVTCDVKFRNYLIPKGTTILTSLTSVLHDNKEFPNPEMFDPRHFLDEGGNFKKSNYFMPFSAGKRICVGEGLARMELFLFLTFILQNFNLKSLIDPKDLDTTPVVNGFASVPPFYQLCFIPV
With `COC(=O)c1ccccc1NC(=O)CSc1ccccn1` the inhibition was 26.9%. Work on `COc1ccc(-c2nnco2)cc1OC` yielded an inhibition of 11.8%. `COc1ccc(N2C(=O)CCC(C(=O)Nc3ccccn3)C2c2ccc(OC)c(OC)c2)cc1` (stereo unspecified) gave an inhibition of 28.2%. In the case of `O=C(OCc1nnc(-c2ccccc2)o1)c1ccc2c(c1)C(=O)N(CCc1ccccc1)C2=O`, the inhibition was 0.5%. Work on `CC1(C)CC(CCC(=O)Nc2ccccc2Cl)C(=O)O1` (stereo unspecified) yielded an inhibition of 1.2%. In the case of `CS(=O)(=O)N(CC(=O)N1CCN(Cc2ccc3c(c2)OCO3)CC1)c1ccc2c(c1)OCO2`, the inhibition was -4.8%. For `CC(Cc1cccs1)NC(=O)NC1CCCCC1` (stereo unspecified), the inhibition was 21%. Compound `Cc1ccc(Nc2nc(-c3sc(NC(=O)c4ccccc4)nc3C)cs2)cc1` has an inhibition of 17.1%. `CCN(CC)c1ccc(NC(=O)c2ccc(Cl)nc2)cc1` gave an inhibition of 7.7%. For `C=CCOC(=O)C1=C(C)OC(N)=C(C#N)C1c1ccc(F)cc1` (stereo unspecified), the inhibition was 75.2% (active). With `O=c1ccn(Cc2ccccc2Cl)cc1` the inhibition was -3%. In the case of `COc1ccccc1NC(=O)COc1ccc(C(=O)OCC(=O)N(C(C)C)C(C)C)cc1OC`, the inhibition was 56.4% (active). `CC(C)(C)n1nnc(CCc2nnn(C(C)(C)C)n2)n1` gave an inhibition of 34.7%. `COc1cc(/C=N/Nc2nn3cnnc3c3ccccc23)cc(OC)c1OC` showed an inhibition of 18.8%. In the case of `O=C(CSc1nnnn1-c1ccc2c(c1)CCC2)Nc1ccc2c(c1)OCCO2`, the inhibition was -2.7%. With `Cc1ccc(NC(=O)CN2CCC3(O)CCCCC3C2c2ccc3c(c2)OCO3)c(C)c1` (stereo unspecified) the inhibition was 63.9% (active). Compound `CC(C)OC(=O)C(C#N)c1nc2ccccc2nc1N1CCN(Cc2ccccc2)CC1` (stereo unspecified) has an inhibition of 30.6%. `O=C(O)c1ccccc1NC(=S)NC(NC(=O)c1ccccc1[N+](=O)[O-])C(Cl)(Cl)Cl` (stereo unspecified) gave an inhibition of 2%. With `CCn1c(Cc2ccccc2)nnc1SCc1nc2ccccc2c(=O)[nH]1` the inhibition was 70.3% (active). For `O=C(CNC(=O)c1ccc(Cl)cc1Cl)NCC(=O)Nc1ccccc1N1CCOCC1`, the inhibition was 20.6%. For `O=C1C(Cl)=C(N2CCOCC2)C(=O)N1c1ccccc1`, the inhibition was 84.7% (active). `Cc1ccc(S(=O)(=O)N(c2cccc(C)c2)C2CCS(=O)(=O)C2)cc1` (stereo unspecified) gave an inhibition of -10.2%. In the case of `COc1ccccc1NC(=O)C1=C(C)Nc2nnnn2C1c1cccc(Br)c1` (stereo unspecified), the inhibition was 37.1%. For `O=C(COC(=O)c1ccccc1NC(=O)c1ccco1)Nc1ccc2c(c1)OC(F)(F)O2`, the inhibition was 57.4% (active). Work on `CCCn1c(SCC(=O)Nc2cccc(C(=O)OCC)c2)nnc1-c1ccoc1C` yielded an inhibition of 32.5%. For `O=c1[nH][nH]c(C(F)(F)F)c1C=NCc1ccccc1Cl`, the inhibition was 93.3% (active). Compound `CCCCc1nc(NCCN)c(C#N)c2c1CSC(C)(C)C2` has an inhibition of 25.3%. In the case of `COC(=O)c1ccc(C2C3=C(Nc4nnnn42)c2ccccc2OC3)cc1` (stereo unspecified), the inhibition was 98.9% (active). `Nc1nnc(C2CCCC2)s1` was tested, and the inhibition was 8.1%. `Cc1cc(=O)oc(C)c1C(=O)NCc1ccc(F)cc1` showed an inhibition of 33.5%. Work on `COC(=O)C1C(=O)CC(C)(O)C(C(=O)OC)C1c1ccc2c(c1)OCO2` (stereo unspecified) yielded an inhibition of 29.1%. With `CCOC(=O)C1(S(=O)(=O)c2ccccc2)CCN(Cc2ccccc2)CC1` the inhibition was 51.8% (active). Compound `CCn1c(SCC(=O)Nc2cccc(F)c2)nnc1-c1cc2cc(Br)ccc2o1` has an inhibition of 7.3%. `COc1ccc(NC(=O)CSc2nnc(-c3cccs3)n2Cc2ccco2)cc1OC` showed an inhibition of 35.6%. `C=CCC(NCCCO)c1cccc(OC)c1OC` (stereo unspecified) showed an inhibition of -15.9%. In the case of `O=C(c1ccccc1)C(Cn1cncn1)C(Sc1ccccc1)c1ccccc1` (stereo unspecified), the inhibition was 99.3% (active). Work on `COCc1cc(C(C)=O)ccc1OC` yielded an inhibition of 6.2%. `Cc1ccc(CN2C(=O)CCC2C(=O)NCCCN2CCCCC2C)cc1` (stereo unspecified) showed an inhibition of 8.1%. For `COCCn1c(CN(Cc2ccccc2)Cc2ccccc2)nc2c1c(=O)n(C)c(=O)n2C`, the inhibition was 76.4% (active). For `Cc1nn(Cc2ccc(Cl)c(Cl)c2)c(C)c1NC(=O)c1cc(C2CC2)on1`, the inhibition was 95% (active). With `CCN=C1SC(CC(=O)Nc2ccc(C)cc2)C(=O)N1CC` (stereo unspecified) the inhibition was 38.5%. For `CCOc1ccccc1NC(=O)c1cc(S(=O)(=O)N2CCC3(CC2)OCCO3)ccc1F`, the inhibition was 9.8%. Compound `CN1CCN(C(=O)Cn2c(C(F)(F)F)nc3ccccc32)CC1` has an inhibition of -11.1%. For `CCCCNC(=O)OC(C)CNC(=O)OC` (stereo unspecified), the inhibition was 2.3%. Compound `Cc1ccc(Cc2c(C)nc3nc(SCC(=O)NCCN4CCOCC4)nn3c2C)cc1` has an inhibition of -3.1%. `COc1ccc(-n2c(SCC(=O)OC(C)C)nnc2-c2ccccn2)cc1` showed an inhibition of 12%. Compound `OCCNc1nc2ccccc2n1-c1ncnc2sc3c(c12)CCC3` has an inhibition of -6%. With `O=C(Nc1ccc2c(c1)OCCO2)c1cnccn1` the inhibition was 14.5%. `CCOc1ccccc1C1NC(=O)NC(C)=C1C(=O)OCc1ccco1` (stereo unspecified) showed an inhibition of 16.1%. In the case of `O=C(CCN1C(=O)c2ccccc2C1=O)Nc1ccncc1`, the inhibition was 36.2%. With `CCCSc1nc2c(c(=O)n(C)c(=O)n2C)n1Cc1ccc(C)cc1` the inhibition was 17.6%. `Cc1nc2cc(NC(=O)NCc3ccccc3)ccc2o1` showed an inhibition of -8.7%. With `CC1=C(C(=O)Nc2ccccc2)C(c2cccs2)C(C#N)=C(SCC#N)N1` (stereo unspecified) the inhibition was 88.8% (active). Work on `O=C(Nc1nnc(CCc2ccccc2)s1)C1CCCO1` (stereo unspecified) yielded an inhibition of 15.6%. In the case of `Cn1c(=O)c2c(nc(SCCNS(=O)(=O)c3ccccc3)n2C)n(C)c1=O`, the inhibition was 73.3% (active). Compound `COc1ccccc1Nc1ncc(C(C)=O)c(C)n1` has an inhibition of 1.3%. `O=C(CNCCO)NC12CC3CC(CC(C3)C1)C2` gave an inhibition of 0.8%. `COc1ccc(S(=O)(=O)N2CCN(c3ncnc4c(-c5ccccc5)nsc34)CC2)cc1` was tested, and the inhibition was 38.2%. With `COc1ccc(S(=O)(=O)N(CCCN2CCCC2=O)Cc2cc3c(C)ccc(C)c3[nH]c2=O)cc1` the inhibition was 38.4%. Compound `CSCCC(C(=O)NC1=NCCS1)N1C(=O)c2ccccc2C1=O` (stereo unspecified) has an inhibition of 17.5%. With `O=C(CSc1nc2ccccc2[nH]1)c1cccs1` the inhibition was 42.5%. For `CCC(CC)C(=O)Nc1cccc(C(=O)N2CCCC2)c1`, the inhibition was 15.4%. `COc1ccc2[nH]c3c(=O)n(Cc4ccco4)cnc3c2c1` gave an inhibition of 21.8%. In the case of `O=C(CS(=O)(=O)c1cn(Cc2ccc(Cl)cc2)c2ccccc12)N1CCOCC1`, the inhibition was 35.4%. For `O=C(c1cnn2ccccc12)N1CCc2ccccc21`, the inhibition was 25.2%. For `CC(C)CC[n+]1ccn(C2=C([O-])c3ccccc3C(=O)/C2=N\S(=O)(=O)c2ccccc2)c1`, the inhibition was 7.8%. Work on `O=C(CC1(O)C(=O)N(CN2CCOCC2)c2ccccc21)c1ccccc1` (stereo unspecified) yielded an inhibition of 12.7%. Work on `CC1C/C(=N/NC(=O)c2cccs2)CC(C)(C)C1` (stereo unspecified) yielded an inhibition of 41.9%. In the case of `COc1ccc(CCNC(=O)c2ccco2)cc1`, the inhibition was 55.3% (active). In the case of `Cc1cc(C)cc(N(C(C)C(=O)Nc2c(C)n(C)n(-c3ccccc3)c2=O)S(C)(=O)=O)c1` (stereo unspecified), the inhibition was 62% (active). In the case of `CCOC(=O)N1CCN(C(=O)c2ccc(CN(c3ccc(C)c(C)c3)S(C)(=O)=O)cc2)CC1`, the inhibition was 57.3% (active). Work on `CCCCCCC(=O)Nc1nc(C)c(-c2csc(Nc3cc(Cl)ccc3OC)n2)s1` yielded an inhibition of -7.7%. Work on `O=C(c1ccco1)N1CCN(c2cccc(Cl)c2)CC1` yielded an inhibition of 19.9%. With `CCOC(=O)c1[nH]c2c(c1C)C(=O)CC(c1ccc(N(C)C)cc1)C2` (stereo unspecified) the inhibition was 6.7%. For `Cc1cccc(C(=O)Nc2ccc(C(=O)/C=C/c3cccs3)cc2)c1`, the inhibition was -1.9%. With `CC1CCCN(C(=O)Cn2c(=O)oc3ccccc32)C1` (stereo unspecified) the inhibition was 26.2%. `Nc1nc(Br)c2ccccc2c1-c1ccc(F)cc1` gave an inhibition of 18.7%. `CCOc1ccccc1C1CC(c2ccccc2)Nc2nc(N)nn21` (stereo unspecified) was tested, and the inhibition was 44.9%. `CC(C)(C)NC(=O)c1cc(NC(=O)c2ccco2)cc(NC(=O)c2ccco2)c1` showed an inhibition of 20.8%. In the case of `O=C(Nc1cc(N2CCOCC2)ncn1)NC1(C(F)(F)F)Oc2ccc(Cl)cc2O1` (stereo unspecified), the inhibition was 1%. `COc1ccc(CC(=O)Nc2ccc(-c3nnc(-c4ccccc4)o3)cc2)cc1` was tested, and the inhibition was 18%. In the case of `Cn1c(SCC(=O)NC2CCCCC2)nnc1-c1cc2ccccc2o1`, the inhibition was 44.2%. `Cc1cc(OC(=O)c2ccc(Cl)cc2)cc(=O)n1C` showed an inhibition of -5.3%. Work on `O=C1CCC(=O)N1CCOP1(=O)COc2ccccc2OC1` yielded an inhibition of -14.7%. `COC(CNC(=O)Cn1ncc2ccsc2c1=O)OC` was tested, and the inhibition was 2.1%. With `O=[n+]1c2c(n([O-])c3cc(Br)ccc31)CCC2` the inhibition was 21%. `CC(C)C(=O)Nc1nnc(Sc2ccc(N(C)C)cc2)s1` gave an inhibition of 47.8%. For `COc1cc(OC)cc(C(=O)NCCSCc2ccco2)c1`, the inhibition was 35%. Work on `CCN(CC)C(=O)CSc1nnc(CNc2ccc(F)cc2)n1Cc1ccco1` yielded an inhibition of -8.4%. For `COc1cccc(N2C(=O)CC(N3CCN(S(=O)(=O)c4ccccc4)CC3)C2=O)c1` (stereo unspecified), the inhibition was 1.5%. For `O=C(Nc1ccc(Oc2ccccc2)cc1)c1ccco1`, the inhibition was 59.9% (active). `CSc1nc(C)nc2c1c(=O)n(C)c(=O)n2C` showed an inhibition of -8.7%. In the case of `CCCNC(=O)c1ccc(Cl)c(Cl)c1`, the inhibition was -2.2%. In the case of `CN(C)c1cc(N)c2ccccc2n1` (tested in a mixture with another compound), the inhibition was -9.5%. Compound `CC1=C(C)CC(C(=O)NNC(=O)c2ccccc2O)C(C(=O)O)C1` (stereo unspecified) has an inhibition of -7.2%. `CCOc1ccc(N(CC(=O)NCc2ccc(OC)cc2)S(=O)(=O)c2c(C)noc2C)cc1` was tested, and the inhibition was 15.3%.
